Several values for one entry are separate records, joined by “and”; a condition that tells them apart may be missing. Identical values can stand only once. Records with an inconclusive call do not appear. A structure can be active in one record and inactive in another. Activity calls are given as the source filed them. Unless noted, calls come from the whole dose curve; as a rule, active = well fitted curve in the direction sought with a large enough effect; inconclusive = small, poorly fitted or top-dose-only effect, or another doubt; inactive = no such curve, though single readings can be large; an effect the other way counts as inactive or inconclusive.

The text below walks through data of PubChem BioAssay (NCATS).

For assay [1], the target named is Cytochrome P450 2D6 (Homo sapiens) (UniProt P10635). The assay can be described thus: Cytochrome P450 family 2 subfamily D member 6 (CYP2D6) small molecule antagonists: luciferase biochemical (cell-free) qHTS assay (AID 1645840; active = well fitted curve in the direction sought with a large enough effect in the repeat runs; an effect the other way counts as inactive or inconclusive; note: nearly all actives have a fitted effect of over 55% in size; note: potency is the fitted concentration of half-maximal effect). The gist of the method: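 P450-Glo luminescent screen: recombinant CYP2D6 enzyme–proluciferin substrate mix preincubated with compound 10 min at room temperature, then NADPH regeneration added for 1 h at room temperature. Detection reagent added for 20 min; luciferin light read as relative luminescence units.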
Sequence of Cytochrome P450 2D6 (Homo sapiens) (P10635 whole entry, looked up): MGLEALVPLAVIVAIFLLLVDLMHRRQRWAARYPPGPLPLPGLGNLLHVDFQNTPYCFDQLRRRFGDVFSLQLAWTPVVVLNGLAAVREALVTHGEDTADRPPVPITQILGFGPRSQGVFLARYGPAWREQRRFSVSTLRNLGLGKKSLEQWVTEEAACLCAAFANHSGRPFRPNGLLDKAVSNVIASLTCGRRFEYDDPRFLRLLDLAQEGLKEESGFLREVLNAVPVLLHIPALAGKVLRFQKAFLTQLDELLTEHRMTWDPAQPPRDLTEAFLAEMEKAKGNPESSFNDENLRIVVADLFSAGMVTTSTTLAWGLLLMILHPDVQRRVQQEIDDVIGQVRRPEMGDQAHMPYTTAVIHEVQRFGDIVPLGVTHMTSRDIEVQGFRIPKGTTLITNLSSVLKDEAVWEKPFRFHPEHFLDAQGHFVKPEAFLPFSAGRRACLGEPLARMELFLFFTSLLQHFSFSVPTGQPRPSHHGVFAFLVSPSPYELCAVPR
Background: In qHTS, concentration-response curves come from the screen itself.

For assay [2], the target named is Cytochrome P450 2C9 (Homo sapiens) (UniProt P11712). In words: Cytochrome P450 family 2 subfamily C member 9 (CYP2C9) small molecule antagonists: luciferase biochemical (cell-free) qHTS assay (AID 1645842; active = well fitted curve in the direction sought with a large enough effect in the repeat runs; an effect the other way counts as inactive or inconclusive; note: nearly all actives have a fitted effect of over 55% in size; note: potency is the fitted concentration of half-maximal effect). The gist of the method: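 Luminescence, after 20 min with luciferin detection reagent, reflected CYP2C9 turnover during a 1 h NADPH-driven reaction at 37C. Enzyme-substrate mix contained 0.4% bovine serum albumin and was preincubated with compound 10 min at room temperature.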
Sequence of Cytochrome P450 2C9 (Homo sapiens) (P11712 whole entry, looked up): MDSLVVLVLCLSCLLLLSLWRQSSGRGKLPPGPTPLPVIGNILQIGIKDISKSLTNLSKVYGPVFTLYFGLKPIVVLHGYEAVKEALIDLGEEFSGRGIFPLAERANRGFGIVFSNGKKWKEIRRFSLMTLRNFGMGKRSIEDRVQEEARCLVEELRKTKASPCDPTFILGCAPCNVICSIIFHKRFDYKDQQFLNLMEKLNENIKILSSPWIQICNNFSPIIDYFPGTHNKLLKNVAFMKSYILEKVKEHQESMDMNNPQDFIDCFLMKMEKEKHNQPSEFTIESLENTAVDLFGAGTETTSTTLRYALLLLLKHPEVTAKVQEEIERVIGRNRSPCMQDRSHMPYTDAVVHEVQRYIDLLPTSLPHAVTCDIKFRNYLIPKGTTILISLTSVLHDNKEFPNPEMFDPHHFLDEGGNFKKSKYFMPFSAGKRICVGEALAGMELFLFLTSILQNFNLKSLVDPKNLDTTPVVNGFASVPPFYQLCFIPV

Assay [3] is described as follows: Primary qHTS for inhibitors of nuclear receptor binding SET domain protein 2 (NSD2) in an isogenic RCH-ACV NSD2 p.E1099K mutant (9B) (AID 1645876). Note: nearly all actives have a fitted effect of over 70% in size. Note: potency is the fitted concentration of half-maximal effect.
Assay [4] in a line: Primary qHTS for inhibitors of nuclear receptor binding SET domain protein 2 (NSD2) in an RCH-ACV wild type WT cells (2C) (AID 1645877). Note: nearly all actives have a fitted effect of over 70% in size. Note: potency is the fitted concentration of half-maximal effect.
A short description of assay [5]: A High-Content qHTS Against Drug Library for the Identification of Small Molecules that Inhibit DYT1 Early Onset Primary Dystonia-Associated Cell Pathology (AID 1645839; calls by dose curve; note: series mostly up to about 46 µM). Put shortly:
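Readout: %pathology, the punctate EGFP-TorsinA distribution from imaging, as the primary channel and cell count as the toxicity counterscreen. HEK293 Flp-In cells expressing delE TorsinA were induced with tetracycline and treated with compound for 48 h.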

For another assay, the target named is Papain (Carica papaya) (UniProt P00784). The assay can be described thus: Primary qHTS assay for inhibitors of the protease papain (AID 1645873).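 Note: papain turnover of Z-FR-AMC read as the AMC fluorescence gain over 10 min.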 Note: potency is the fitted concentration of half-maximal effect.
Sequence of Papain (Carica papaya) (P00784 whole entry, looked up): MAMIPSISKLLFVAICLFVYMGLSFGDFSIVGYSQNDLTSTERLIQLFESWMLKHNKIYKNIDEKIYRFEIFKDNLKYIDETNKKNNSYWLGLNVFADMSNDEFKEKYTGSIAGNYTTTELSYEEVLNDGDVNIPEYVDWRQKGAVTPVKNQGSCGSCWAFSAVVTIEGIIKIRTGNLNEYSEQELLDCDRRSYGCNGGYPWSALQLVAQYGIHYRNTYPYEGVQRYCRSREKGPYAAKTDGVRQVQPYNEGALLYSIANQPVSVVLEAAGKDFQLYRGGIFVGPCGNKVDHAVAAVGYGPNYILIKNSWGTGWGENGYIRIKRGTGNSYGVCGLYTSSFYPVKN
Assay [6] addresses N-terminal Xaa-Pro-Lys N-methyltransferase 1 (Homo sapiens) (UniProt Q9BV86). The assay can be described thus: Confirmatory qHTS for Inhibitors of N-terminal methyltransferase 1 (NTMT1): MTaseGlo Assay (AID 1645874). Note: potency is the fitted concentration of half-maximal effect; nearly all actives have a fitted effect of over 65% in size. Put shortly:
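Compounds are incubated with 125 nM NTMT1 and 100 uM SAM for 15 min before the SPKRIA peptide (1 uM) starts a 30 min room-temperature methylation. SAH is measured by coupled luciferase luminescence and curves fitted to a Hill equation.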

Sequence of N-terminal Xaa-Pro-Lys N-methyltransferase 1 (Homo sapiens) (Q9BV86 whole entry, looked up): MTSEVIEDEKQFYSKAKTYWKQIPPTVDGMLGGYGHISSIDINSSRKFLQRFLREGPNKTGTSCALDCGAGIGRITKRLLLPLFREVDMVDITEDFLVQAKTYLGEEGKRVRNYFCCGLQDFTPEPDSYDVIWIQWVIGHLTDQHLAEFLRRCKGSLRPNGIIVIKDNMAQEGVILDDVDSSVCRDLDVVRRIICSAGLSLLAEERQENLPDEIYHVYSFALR

Turning to `NC(=O)N1c2ccccc2CC(=O)c2ccccc21`, the Potency result in assay [1] and in assay [2] was “inactive” throughout.
As to `C[C@@H]1C[C@H]2[C@@H]3CCC4=CC(=O)C=C[C@]4(C)[C@@]3(Cl)[C@@H](O)C[C@]2(C)[C@@]1(OC(=O)c1ccco1)C(=O)CCl`, the Potency in assay [1] was 2.45 µM (active); in assay [2], 4.36 µM (active); in assay [3], 23.7 µM (active); in assay [4], “inactive and 1.2 nM (active)”.
Regarding `COC(=O)Nc1nc2ccc(S(=O)c3ccccc3)cc2[nH]1` (centres undefined), the Potency was 12.3 µM (active) in assay [1]; 10.5 µM (active) and 596 nM (active) in assay [3]; 7.42 µM (active) and 335 nM (active) in assay [4]. The Potency entry in assay [2] is “inactive”.
In the case of `O=S(=O)(c1cccc2cnccc12)N1CCCNCC1`, the Potency entry in assay [5], in assay [2] and in assay [3] was “inactive” each time.
In the case of `C1CCC(C(CC2CCCCN2)C2CCCCC2)CC1` (centres undefined), the Potency in assay [1] was 0.138 µM (active); in assay [3], 7.42 µM (active).
Consider `CCCCOc1ccc(CC(=O)NO)cc1`, for which the Potency in assay [1] was 12.3 µM (active); in assay [2], 17.4 µM (active); in assay [3] it was “inactive and 16.6 µM (active)”; in assay [4], “inactive and 16.6 µM (active)”.
Turning to `Cc1nnc(C(=O)NC(C)(C)c2nc(C(=O)NCc3ccc(F)cc3)c(O)c(=O)n2C)o1`, the Potency entry in assay [5], in assay [1], in assay [2], in assay [3] and in assay [4] was “inactive” throughout.
`CC(C)C[C@H](NC(=O)[C@H](CCc1ccccc1)NC(=O)CN1CCOCC1)C(=O)N[C@@H](Cc1ccccc1)C(=O)N[C@@H](CC(C)C)C(=O)[C@@]1(C)CO1`: the Potency result in assay [5], in assay [1] and in assay [2] was “inactive” throughout. For the same compound, the Potency was 7.5 nM (active) and 10.5 nM (active) in assay [3]; 6 nM (active) and 5.3 nM (active) in assay [4].
Take `CC[C@H](C)C(=O)O[C@H]1C[C@@H](C)C=C2C=C[C@H](C)[C@H](CC[C@@H]3C[C@@H](O)CC(=O)O3)[C@H]21`: the Potency result in assay [5] is “inactive”. In addition, in assay [3], the Potency is 16.8 µM (active) and 10.5 µM (active).
As to `CC1=CC(=O)c2ccccc2C1=O`, the Potency in assay [1] was 15.5 µM (active); in assay [3] it was 31.6 µM (active) and inactive.
Take `Cc1cccc(Nc2ccncc2S(=O)(=O)NC(=O)NC(C)C)c1`: the Potency result in assay [5], in assay [1] and in assay [3] was “inactive” throughout.
As for `CC(C)NCC(O)c1ccc(NS(C)(=O)=O)cc1` (centres undefined), the Potency result (with Papain (Carica papaya); in assay [3]; in assay [4]) was “inactive” throughout.
Consider `C[C@@H]1CN(c2c(F)c(N)c3c(=O)c(C(=O)O)cn(C4CC4)c3c2F)C[C@H](C)N1`, for which the Potency result in assay [5], in assay [1], in assay [2], in assay [3] and in assay [4] was “inactive” in each case.
For `Nc1nc(N)c2nc(CNc3ccc(C(=O)NC(CCC(=O)O)C(=O)O)cc3)cnc2n1` (centres undefined), the Potency in the assay with Papain (Carica papaya) is 3.55 µM (active).
In the case of `N[C@@H](Cc1ccc(O)c(O)c1)C(=O)O`, the Potency entry (in the assay with Papain (Carica papaya); in assay [3]; in assay [4]) was “inactive” throughout.
For the compound `CNCC[C@H](Oc1cccc2ccccc12)c1cccs1`, the Potency result in assay [2] is “inactive”. Besides, in assay [3], the Potency is 23.7 µM (active).
Consider `CS(=O)(=O)c1ccc([C@@H](O)[C@@H](CO)NC(=O)C(Cl)Cl)cc1`, for which the Potency result in assay [5], in assay [2] and in assay [3] was “inactive” throughout.
For `O=C(O)c1cccnc1`, the Potency entry in assay [5], in assay [1], in assay [3] and in assay [4] was “inactive” throughout.
As to `C[C@@H](CN1CC(=O)NC(=O)C1)N1CC(=O)NC(=O)C1`, the Potency entry in assay [5], in assay [1] and in assay [2] was “inactive” each time. Also, the Potency in assay [3] was 16.8 µM (active) and 5.25 µM (active); in assay [4], 8.33 µM (active).
As for `CC1=NN(c2ccccc2)C(=O)C1`, the Potency result in assay [5], in assay [3] and in assay [4] was “inactive” each time.
Turning to `CC1(C)[C@H](C(=O)O)N2C(=O)C[C@H]2S1(=O)=O`, the Potency entry in assay [5], in assay [1], in assay [2], in assay [3] and in assay [4] was “inactive” throughout.
On to `C#CCN[C@@H]1CCc2ccccc21`, for which the Potency entry in assay [5], in assay [2] and in assay [3] was “inactive” throughout.
With `COc1ccc2cc3[n+](cc2c1OC)CCc1cc2c(cc1-3)OCO2`, the Potency entry in assay [5] and in assay [2] was “inactive” throughout. For the same compound, the Potency is 1.55 µM (active) in assay [1]; 11.9 µM (active) and 5.9 µM (active) in assay [3]; 11.9 µM (active) and 3.32 µM (active) in assay [4].
For the compound `COc1cc2ncnc(Nc3cccc(Cl)c3)c2cc1OC`, the Potency was 8.49 µM (active) in assay [2], 12.6 µM (active) in assay [6], 11.5 µM (active) in assay [3] and 12.9 µM (active) in assay [4]. Besides, the Potency result in the assay with Papain (Carica papaya) was “inactive”.
Take `CC1=C(C(=O)O)N2C(=O)[C@@H](NC(=O)C(N)c3ccccc3)[C@H]2SC1` (some centres undefined): the Potency result with Papain (Carica papaya) is “inactive”.
For the compound `Cn1nnc2c(C(N)=O)ncn2c1=O`, the Potency result in assay [5], in assay [1], in assay [2], in assay [3] and in assay [4] was “inactive” in each case.
